Measured values as given in PubChem BioAssay AID588348 (Broad Institute, 2011).
Out of some 1,300 compounds screened, fewer than 10 were called active.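 How the source made its calls: active means fitted half-maximal dose AC50 no more than ten times the top valid tested dose, with luminescence dropping as dose rises; inconclusive means poor fit, or flat fit with 30 to 70% inhibition; inactive means the rest, signal increases included.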 Only a sample is shown.

test: luciferase inhibitors in kinase-free ADP detection – biochemical, luminescence, cherry-pick, set 02, artefact control for Dyrk1A inhibitor project, dose response (AID 588348); settings: ADP-Glo luciferase artifact assay, no Dyrk1A; series mostly up to 12 µM; activity change, negative = inhibition: at the top concentration;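 further: 0% = median of neutral control wells and -100% = median of positive control wells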

Activity change, negative = inhibition, inactive:
COc1c(O)cc2oc(-c3ccc(O)c(O)c3)cc(=O)c2c1O 6.57%, CCN(CC)c1ccc(NC(=O)CCc2nnc3ccc(N4CCCCC4)nn23)c(C)c1 9.92%, CCOC(=O)Cn1c(-c2cccnc2Cl)nc2ccccc21 8.46%, Cc1cc(/C=N/Nc2ccc([N+](=O)[O-])cn2)c(C)n1-c1cccc(C(=O)O)c1 8.55%, Cc1noc(C)c1-c1ccc2ncnc(NC(C)c3ccco3)c2c1 (configuration not stated) 10.7%, COc1ccc2c(Cl)c(C(=O)NCc3ccco3)sc2c1 2.94%, Cc1cccc(-c2nc(Nc3ccc(O)cc3)c3ccccc3n2)c1 8.32%, Oc1ccc(-c2nc3ccccc3nc2-c2ccc(O)cc2O)c(O)c1 6.7%, Oc1ccc(-c2[nH]ncc2-c2nc3ccccc3s2)c(O)c1 8.04%, NC(=S)c1ccc(C(N)=S)o1 8.12%, Nc1nonc1-n1nnc(C(=O)N/N=C\c2ccncc2)c1CN1CCCCC1 6.25%, C=C(C)Cn1c(N2CCN(CC)CC2)nc2c1c(=O)[nH]c(=O)n2C 8.26%, Nc1nc(SCc2ccc([N+](=O)[O-])cc2)c2ncn(C3OC(CO)C(O)C3O)c2n1 (configuration not stated) 7.11%, Nc1nc(NCCCN2CCOCC2)nc(Nc2ccccc2)c1[N+](=O)[O-] 7.41%, Cc1ccc(/C=C(\C#N)C(=O)Nc2cccc3ncccc23)o1 7.8%, CC(=O)Oc1ccc2c(c1)C(=O)c1ccccc1C2=O 8.92%, CCc1cc2c(NC3CCCC3)ncnc2s1 9.96%, COc1ccc(S(=O)(=O)N(C)C[C@H]2Oc3ccc(NS(=O)(=O)c4cccs4)cc3CC(=O)N([C@H](C)CO)C[C@H]2C)cc1 9.41%, COc1ccc2oc(N)c(C=O)c(=O)c2c1 7.76%, COc1ccc2[nH]c(C)c(CCN(Cc3cccs3)C(=S)Nc3ccccc3OC)c2c1 9.48%, NS(=O)(=O)c1ccc(-c2ccc(/C=C3\SC(=O)NC3=O)o2)cc1 5.57%, O=C(NC(Nc1nc2ccc([N+](=O)[O-])cc2s1)(C(F)(F)F)C(F)(F)F)c1ccccc1 18.5%, O=C1/C(=C/c2ccc3c(c2)OCO3)Oc2cc(OCC(=O)N3CC(O)C[C@H]3C(=O)O)ccc21 (some centres not stated) 11.8%, CCOc1cc(/C=C2\SC(N3CCCCC3)=NC2=O)ccc1O 7.18%, CCc1n[nH]c(=S)n1/N=C/c1c[nH]c2ccc(Br)cc12 7.76%, CC(=O)C1C(c2ccc(Cl)cc2)NC(=O)NC1(O)C(F)(F)F (configuration not stated) 6%, CC(=O)Nc1cccc(-c2cnc3ccccc3n2)c1 13.1%, Oc1ccc(-c2csc(Nc3cccnc3)n2)cc1 8.19%, CCOCCCNC(=O)C(NC(=O)c1ccc(=O)[nH]c1)c1ccc(Cl)cc1 (configuration not stated) 7.16%, CN1c2ccc(C=O)c3c(C=O)ccc(c23)N(C)C1(C)C 8.18%, O=C1N=C(N2CCc3ccccc3C2)S/C1=C\c1ccc(O)cc1 6.19%, O=C(NCCc1ccccc1)C1CCN(S(=O)(=O)c2ccc(Br)s2)CC1 11%, CCn1c(NC(=O)c2ccccc2)c(-c2cccs2)c(=O)c2ccccc21 7.02%, COc1cccc(C(=O)NNC(=O)/C=C/c2ccccc2)c1 9.62%, C[C@@H]1O[C@@H](OC[C@H]2O[C@@H](Oc3c(-c4ccc(O)cc4)oc4cc(O)cc(O)c4c3=O)[C@H](O)[C@@H](O)[C@@H]2O)[C@H](O)[C@H](O)[C@H]1O 10.5%, Cc1noc(NS(=O)(=O)c2ccc(NC(=O)c3oc4ccc(F)cc4c3C)cc2)c1C 8.7%, COc1cc(O)c2c(=O)c3c(O)c(O)ccc3oc2c1OC 7.64%
